# According to paper PMC11006913:
# Numbering of substitutions follows the chain as printed.
# Tests used:
# Experiment in all cases: PBM; 200 nM protein, PBS
# Conditions in all cases: dsDNA, one strand shown
# [1] = molecular target: HOXB4 (Homo sapiens, UniProt P17483 148-234)
# [2] = molecular target: T1, VENTX (Homo sapiens, UniProt O95231 78-163, R121Q)
# T1 sequence: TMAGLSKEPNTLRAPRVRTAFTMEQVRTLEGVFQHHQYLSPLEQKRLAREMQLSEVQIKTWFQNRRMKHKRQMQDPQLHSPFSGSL
# [3] = molecular target: T2, VENTX (Homo sapiens, UniProt O95231 78-163)
# T2 sequence: T1 sequence with Q44R
# [4] = molecular target: T3, VENTX (Homo sapiens, UniProt O95231 78-163, Y115F)
# T3 sequence: T1 sequence with Y38F, Q44R
# [5] = molecular target: HOXA2 (Homo sapiens, UniProt O43364 129-215, R185T)
# Sequence of HOXA2 (Homo sapiens, UniProt O43364 129-215, R185T) (O43364 129-215 R185T): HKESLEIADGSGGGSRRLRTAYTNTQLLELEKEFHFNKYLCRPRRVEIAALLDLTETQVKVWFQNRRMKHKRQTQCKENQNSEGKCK
# [6] = molecular target: HOXA4 (Homo sapiens, UniProt Q00056 201-287, R217L)
# Sequence of HOXA4 (Homo sapiens, UniProt Q00056 201-287, R217L) (Q00056 201-287 R217L): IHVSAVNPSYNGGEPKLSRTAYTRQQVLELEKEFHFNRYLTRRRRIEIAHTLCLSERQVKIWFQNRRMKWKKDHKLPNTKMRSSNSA
# [7] = molecular target: HOXB4 (Homo sapiens, UniProt P17483 148-234, V174I)
# Sequence of HOXB4 (Homo sapiens, UniProt P17483 148-234, V174I) (P17483 148-234 V174I): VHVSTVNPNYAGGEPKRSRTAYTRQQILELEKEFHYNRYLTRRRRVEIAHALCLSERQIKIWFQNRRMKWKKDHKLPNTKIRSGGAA
# [8] = molecular target: HOXA2 (Homo sapiens, UniProt O43364 129-215, R185K)
# Sequence of HOXA2 (Homo sapiens, UniProt O43364 129-215, R185K) (O43364 129-215 R185K): as the sequence (O43364 129-215 R185T) above, with T57K counted along it
# [9] = molecular target: HOXA4 (Homo sapiens, UniProt Q00056 201-287, W262F)
# Sequence of HOXA4 (Homo sapiens, UniProt Q00056 201-287, W262F) (Q00056 201-287 W262F): as the sequence (Q00056 201-287 R217L) above, with L17R, W62F counted along it
# [10] = molecular target: HOXB6 (Homo sapiens, UniProt P17509 132-218, K202E)
# Sequence of HOXB6 (Homo sapiens, UniProt P17509 132-218, K202E) (P17509 132-218 K202E): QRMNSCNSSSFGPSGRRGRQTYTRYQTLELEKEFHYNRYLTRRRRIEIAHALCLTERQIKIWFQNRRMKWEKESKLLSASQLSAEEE
# [11] = molecular target: HOXB6 (Homo sapiens, UniProt P17509 132-218)
# Sequence of HOXB6 (Homo sapiens, UniProt P17509 132-218) (P17509 132-218): as the sequence (P17509 132-218 K202E) above, with E71K counted along it
# [12] = molecular target: HOXA4 (Homo sapiens, UniProt Q00056 201-287, W262R)
# Sequence of HOXA4 (Homo sapiens, UniProt Q00056 201-287, W262R) (Q00056 201-287 W262R): as the sequence (Q00056 201-287 R217L) above, with L17R, W62R counted along it
# [13] = molecular target: HOXA7 (Homo sapiens, UniProt P31268 116-202)
# Sequence of HOXA7 (Homo sapiens, UniProt P31268 116-202) (P31268 116-202): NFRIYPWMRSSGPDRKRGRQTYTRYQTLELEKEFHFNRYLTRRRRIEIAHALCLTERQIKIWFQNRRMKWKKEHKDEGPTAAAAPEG
# [14] = molecular target: HOXA4 (Homo sapiens, UniProt Q00056 201-287)
# Sequence of HOXA4 (Homo sapiens, UniProt Q00056 201-287) (Q00056 201-287): as the sequence (Q00056 201-287 R217L) above, with L17R counted along it
# [15] = molecular target: VAX1 (Homo sapiens, UniProt Q5SQQ9 86-172)
# Sequence of VAX1 (Homo sapiens, UniProt Q5SQQ9 86-172) (Q5SQQ9 86-172): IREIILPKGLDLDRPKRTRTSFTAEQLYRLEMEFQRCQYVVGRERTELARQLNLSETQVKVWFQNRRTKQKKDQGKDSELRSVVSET
# [16] = molecular target: VAX1 (Homo sapiens, UniProt Q5SQQ9 86-172, T142I)
# Sequence of VAX1 (Homo sapiens, UniProt Q5SQQ9 86-172, T142I) (Q5SQQ9 86-172 T142I): as the sequence (Q5SQQ9 86-172) above, with T57I counted along it
# [17] = molecular target: HOXA2 (Homo sapiens, UniProt O43364 129-215, Y150S)
# Sequence of HOXA2 (Homo sapiens, UniProt O43364 129-215, Y150S) (O43364 129-215 Y150S): as the sequence (O43364 129-215 R185T) above, with Y22S, T57R counted along it
# [18] = molecular target: HOXA7 (Homo sapiens, UniProt P31268 116-202, W177C)
# Sequence of HOXA7 (Homo sapiens, UniProt P31268 116-202, W177C) (P31268 116-202 W177C): as the sequence (P31268 116-202) above, with W62C counted along it
# [19] = molecular target: HOXA2 (Homo sapiens, UniProt O43364 129-215)
# Sequence of HOXA2 (Homo sapiens, UniProt O43364 129-215) (O43364 129-215): as the sequence (O43364 129-215 R185T) above, with T57R counted along it
# [20] = molecular target: VAX1 (Homo sapiens, UniProt Q5SQQ9 86-172, K157R)
# Sequence of VAX1 (Homo sapiens, UniProt Q5SQQ9 86-172, K157R) (Q5SQQ9 86-172 K157R): as the sequence (Q5SQQ9 86-172) above, with K72R counted along it
# Sequence of HOXB4 (Homo sapiens, UniProt P17483 148-234) (P17483 148-234): as the sequence (P17483 148-234 V174I) above, with I27V counted along it
sequence,measurement,setting,value
ATCGATTA,binding signal,[1],"13.1 upbm affinity estimate (log intensity, higher = more binding, comparable within an allelic series)"
same,binding signal,[2],"11.7 upbm affinity estimate (log intensity, higher = more binding, comparable within an allelic series)"
same,binding signal,[3],"12.6 upbm affinity estimate (log intensity, higher = more binding, comparable within an allelic series)"
same,binding signal,[4],"11.3 upbm affinity estimate (log intensity, higher = more binding, comparable within an allelic series)"
same,binding signal,[5],"12.6 upbm affinity estimate (log intensity, higher = more binding, comparable within an allelic series)"
same,binding signal,[6],"12 upbm affinity estimate (log intensity, higher = more binding, comparable within an allelic series)"
same,binding signal,[7],"13.8 upbm affinity estimate (log intensity, higher = more binding, comparable within an allelic series)"
same,binding signal,[8],"13.1 upbm affinity estimate (log intensity, higher = more binding, comparable within an allelic series)"
same,binding signal,[9],"11 upbm affinity estimate (log intensity, higher = more binding, comparable within an allelic series)"
CGGGCTAG,binding signal,[1],"7.46 upbm affinity estimate (log intensity, higher = more binding, comparable within an allelic series)"
same,binding signal,[2],"7.92 upbm affinity estimate (log intensity, higher = more binding, comparable within an allelic series)"
same,binding signal,[3],"7.75 upbm affinity estimate (log intensity, higher = more binding, comparable within an allelic series)"
same,binding signal,[4],"7.71 upbm affinity estimate (log intensity, higher = more binding, comparable within an allelic series)"
same,binding signal,[7],"7.53 upbm affinity estimate (log intensity, higher = more binding, comparable within an allelic series)"
CGTGCCTC,binding signal,[1],"7.37 upbm affinity estimate (log intensity, higher = more binding, comparable within an allelic series)"
same,binding signal,[10],"8.93 upbm affinity estimate (log intensity, higher = more binding, comparable within an allelic series)"
same,binding signal,[7],"7.39 upbm affinity estimate (log intensity, higher = more binding, comparable within an allelic series)"
same,binding signal,[11],"8.84 upbm affinity estimate (log intensity, higher = more binding, comparable within an allelic series)"
CTTAATGA,binding signal,[1],"13.3 upbm affinity estimate (log intensity, higher = more binding, comparable within an allelic series)"
same,binding signal,[2],"11.8 upbm affinity estimate (log intensity, higher = more binding, comparable within an allelic series)"
same,binding signal,[12],"10.7 upbm affinity estimate (log intensity, higher = more binding, comparable within an allelic series)"
same,binding signal,[13],"11.3 upbm affinity estimate (log intensity, higher = more binding, comparable within an allelic series)"
same,binding signal,[4],"11.7 upbm affinity estimate (log intensity, higher = more binding, comparable within an allelic series)"
same,binding signal,[10],"9.94 upbm affinity estimate (log intensity, higher = more binding, comparable within an allelic series)"
same,binding signal,[5],"12.8 upbm affinity estimate (log intensity, higher = more binding, comparable within an allelic series)"
same,binding signal,[6],"12.5 upbm affinity estimate (log intensity, higher = more binding, comparable within an allelic series)"
same,binding signal,[7],"13.9 upbm affinity estimate (log intensity, higher = more binding, comparable within an allelic series)"
same,binding signal,[8],"13.4 upbm affinity estimate (log intensity, higher = more binding, comparable within an allelic series)"
same,binding signal,[14],"14 upbm affinity estimate (log intensity, higher = more binding, comparable within an allelic series)"
same,binding signal,[15],"13.3 upbm affinity estimate (log intensity, higher = more binding, comparable within an allelic series)"
same,binding signal,[16],"13.1 upbm affinity estimate (log intensity, higher = more binding, comparable within an allelic series)"
same,binding signal,[17],"10.8 upbm affinity estimate (log intensity, higher = more binding, comparable within an allelic series)"
same,binding signal,[18],"8.84 upbm affinity estimate (log intensity, higher = more binding, comparable within an allelic series)"
same,binding signal,[9],"12.1 upbm affinity estimate (log intensity, higher = more binding, comparable within an allelic series)"
same,binding signal,[19],"12.7 upbm affinity estimate (log intensity, higher = more binding, comparable within an allelic series)"
same,binding signal,[20],"13.1 upbm affinity estimate (log intensity, higher = more binding, comparable within an allelic series)"
same,binding signal,[11],"11.6 upbm affinity estimate (log intensity, higher = more binding, comparable within an allelic series)"
GCCGCCGC,binding signal,[1],"7.18 upbm affinity estimate (log intensity, higher = more binding, comparable within an allelic series)"
same,binding signal,[2],"7.93 upbm affinity estimate (log intensity, higher = more binding, comparable within an allelic series)"
same,binding signal,[12],"9.6 upbm affinity estimate (log intensity, higher = more binding, comparable within an allelic series)"
same,binding signal,[3],"7.88 upbm affinity estimate (log intensity, higher = more binding, comparable within an allelic series)"
same,binding signal,[4],"7.83 upbm affinity estimate (log intensity, higher = more binding, comparable within an allelic series)"
same,binding signal,[5],"6.96 upbm affinity estimate (log intensity, higher = more binding, comparable within an allelic series)"
same,binding signal,[6],"9.61 upbm affinity estimate (log intensity, higher = more binding, comparable within an allelic series)"
same,binding signal,[7],"7.39 upbm affinity estimate (log intensity, higher = more binding, comparable within an allelic series)"
same,binding signal,[8],"9.77 upbm affinity estimate (log intensity, higher = more binding, comparable within an allelic series)"
same,binding signal,[14],"9.67 upbm affinity estimate (log intensity, higher = more binding, comparable within an allelic series)"
same,binding signal,[17],"10.3 upbm affinity estimate (log intensity, higher = more binding, comparable within an allelic series)"
same,binding signal,[9],"9.69 upbm affinity estimate (log intensity, higher = more binding, comparable within an allelic series)"
same,binding signal,[19],"6.9 upbm affinity estimate (log intensity, higher = more binding, comparable within an allelic series)"
CCTCATTA,binding signal,[1],"13.1 upbm affinity estimate (log intensity, higher = more binding, comparable within an allelic series)"
same,binding signal,[2],"11.6 upbm affinity estimate (log intensity, higher = more binding, comparable within an allelic series)"
same,binding signal,[12],"10.5 upbm affinity estimate (log intensity, higher = more binding, comparable within an allelic series)"
same,binding signal,[3],"12.5 upbm affinity estimate (log intensity, higher = more binding, comparable within an allelic series)"
same,binding signal,[4],"11.8 upbm affinity estimate (log intensity, higher = more binding, comparable within an allelic series)"
same,binding signal,[5],"13.1 upbm affinity estimate (log intensity, higher = more binding, comparable within an allelic series)"
same,binding signal,[6],"12.1 upbm affinity estimate (log intensity, higher = more binding, comparable within an allelic series)"
same,binding signal,[7],"13.7 upbm affinity estimate (log intensity, higher = more binding, comparable within an allelic series)"
same,binding signal,[8],"13.4 upbm affinity estimate (log intensity, higher = more binding, comparable within an allelic series)"
same,binding signal,[14],"13.8 upbm affinity estimate (log intensity, higher = more binding, comparable within an allelic series)"
same,binding signal,[15],"13.6 upbm affinity estimate (log intensity, higher = more binding, comparable within an allelic series)"
same,binding signal,[16],"13.3 upbm affinity estimate (log intensity, higher = more binding, comparable within an allelic series)"
same,binding signal,[17],"10.7 upbm affinity estimate (log intensity, higher = more binding, comparable within an allelic series)"
same,binding signal,[9],"11.5 upbm affinity estimate (log intensity, higher = more binding, comparable within an allelic series)"
same,binding signal,[19],"12.8 upbm affinity estimate (log intensity, higher = more binding, comparable within an allelic series)"
same,binding signal,[20],"13.4 upbm affinity estimate (log intensity, higher = more binding, comparable within an allelic series)"
GCGCAGCC,binding signal,[1],"7.53 upbm affinity estimate (log intensity, higher = more binding, comparable within an allelic series)"
same,binding signal,[7],"7.57 upbm affinity estimate (log intensity, higher = more binding, comparable within an allelic series)"
CGCAGACC,binding signal,[1],"7.32 upbm affinity estimate (log intensity, higher = more binding, comparable within an allelic series)"
same,binding signal,[2],"8.16 upbm affinity estimate (log intensity, higher = more binding, comparable within an allelic series)"
same,binding signal,[3],"7.99 upbm affinity estimate (log intensity, higher = more binding, comparable within an allelic series)"
same,binding signal,[4],"8.12 upbm affinity estimate (log intensity, higher = more binding, comparable within an allelic series)"
same,binding signal,[7],"7.36 upbm affinity estimate (log intensity, higher = more binding, comparable within an allelic series)"
ACCATTAA,binding signal,[1],"13.1 upbm affinity estimate (log intensity, higher = more binding, comparable within an allelic series)"
same,binding signal,[12],"10.6 upbm affinity estimate (log intensity, higher = more binding, comparable within an allelic series)"
same,binding signal,[13],"11.7 upbm affinity estimate (log intensity, higher = more binding, comparable within an allelic series)"
same,binding signal,[10],"10.1 upbm affinity estimate (log intensity, higher = more binding, comparable within an allelic series)"
same,binding signal,[6],"12 upbm affinity estimate (log intensity, higher = more binding, comparable within an allelic series)"
same,binding signal,[7],"13.7 upbm affinity estimate (log intensity, higher = more binding, comparable within an allelic series)"
same,binding signal,[14],"14 upbm affinity estimate (log intensity, higher = more binding, comparable within an allelic series)"
same,binding signal,[18],"8.92 upbm affinity estimate (log intensity, higher = more binding, comparable within an allelic series)"
same,binding signal,[9],"11.4 upbm affinity estimate (log intensity, higher = more binding, comparable within an allelic series)"
same,binding signal,[11],"12 upbm affinity estimate (log intensity, higher = more binding, comparable within an allelic series)"
GCTCGTTA,binding signal,[1],"11.4 upbm affinity estimate (log intensity, higher = more binding, comparable within an allelic series)"
same,binding signal,[2],"10.1 upbm affinity estimate (log intensity, higher = more binding, comparable within an allelic series)"
same,binding signal,[7],"11.6 upbm affinity estimate (log intensity, higher = more binding, comparable within an allelic series)"
ATTAATCG,binding signal,[1],"13 upbm affinity estimate (log intensity, higher = more binding, comparable within an allelic series)"
same,binding signal,[2],"11.6 upbm affinity estimate (log intensity, higher = more binding, comparable within an allelic series)"
same,binding signal,[12],"10.5 upbm affinity estimate (log intensity, higher = more binding, comparable within an allelic series)"
same,binding signal,[3],"12.5 upbm affinity estimate (log intensity, higher = more binding, comparable within an allelic series)"
same,binding signal,[4],"11.4 upbm affinity estimate (log intensity, higher = more binding, comparable within an allelic series)"
same,binding signal,[6],"11.9 upbm affinity estimate (log intensity, higher = more binding, comparable within an allelic series)"
same,binding signal,[7],"13.7 upbm affinity estimate (log intensity, higher = more binding, comparable within an allelic series)"
same,binding signal,[14],"13.6 upbm affinity estimate (log intensity, higher = more binding, comparable within an allelic series)"
same,binding signal,[9],"11.2 upbm affinity estimate (log intensity, higher = more binding, comparable within an allelic series)"
ACTAATGG,binding signal,[1],"12.9 upbm affinity estimate (log intensity, higher = more binding, comparable within an allelic series)"
same,binding signal,[2],"12.2 upbm affinity estimate (log intensity, higher = more binding, comparable within an allelic series)"
same,binding signal,[12],"10.5 upbm affinity estimate (log intensity, higher = more binding, comparable within an allelic series)"
same,binding signal,[3],"12.8 upbm affinity estimate (log intensity, higher = more binding, comparable within an allelic series)"
same,binding signal,[4],"11.9 upbm affinity estimate (log intensity, higher = more binding, comparable within an allelic series)"
same,binding signal,[5],"12.2 upbm affinity estimate (log intensity, higher = more binding, comparable within an allelic series)"
same,binding signal,[6],"11.5 upbm affinity estimate (log intensity, higher = more binding, comparable within an allelic series)"
same,binding signal,[7],"13.5 upbm affinity estimate (log intensity, higher = more binding, comparable within an allelic series)"
same,binding signal,[8],"13 upbm affinity estimate (log intensity, higher = more binding, comparable within an allelic series)"
same,binding signal,[14],"13.5 upbm affinity estimate (log intensity, higher = more binding, comparable within an allelic series)"
same,binding signal,[15],"12.7 upbm affinity estimate (log intensity, higher = more binding, comparable within an allelic series)"
same,binding signal,[16],"12.1 upbm affinity estimate (log intensity, higher = more binding, comparable within an allelic series)"
same,binding signal,[17],"10.8 upbm affinity estimate (log intensity, higher = more binding, comparable within an allelic series)"
same,binding signal,[9],"11.3 upbm affinity estimate (log intensity, higher = more binding, comparable within an allelic series)"
same,binding signal,[19],"12.1 upbm affinity estimate (log intensity, higher = more binding, comparable within an allelic series)"
same,binding signal,[20],"12.3 upbm affinity estimate (log intensity, higher = more binding, comparable within an allelic series)"
